Data as given in paper PMC12136788.
Where a chain is given by its changes, count along the chain named. In all, about 5,800 sequences were measured (“enrichment r”: median about 0.68, highest 2% from about 11 on). The list comes from a sample in which the highest values are over-represented; it also holds similar and randomly drawn sequences.

T1: UNK ZnF1-6 (called full-length) (human, UniProt Q9C0B0 30-357)
T1 sequence: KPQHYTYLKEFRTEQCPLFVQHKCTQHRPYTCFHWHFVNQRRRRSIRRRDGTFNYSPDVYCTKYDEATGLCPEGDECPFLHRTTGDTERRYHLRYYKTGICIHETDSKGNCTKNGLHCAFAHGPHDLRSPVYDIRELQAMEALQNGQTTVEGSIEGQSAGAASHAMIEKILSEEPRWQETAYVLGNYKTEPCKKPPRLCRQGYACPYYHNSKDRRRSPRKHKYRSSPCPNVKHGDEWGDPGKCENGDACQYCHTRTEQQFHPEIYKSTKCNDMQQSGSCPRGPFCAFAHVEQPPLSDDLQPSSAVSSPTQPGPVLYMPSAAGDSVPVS

B1: chr4:150908776:150908877:-|CDS|ENSG00000198589|msi1|FALSE|bound_elsewhere (ssRNA)
RNA: GGGAGUUCUACAGUCCGACGAUCGUUGAUUUGUACUUAGAUUCUCUUUGUGGCAUACUAUUUAACUGUUUUUAAUUAAUUCUUAGGGUACAUUUAAAUUCAAAGCAGAAAGCGACCUUUUCCUUGCUGAGCAUCACAAACUUUCAACAGAGGAUUGAGCAUCA
B2: chr2:150470103:150470218:-|CDS|ENSG00000115963|unk|total|mutant (ssRNA)
RNA: GGGAGUUCUACAGUCCGACGAUCAUGGCCAAACAGAUUGGAGCAGCUACUUAUAUCGAAUGCUCAGCUUUACAGUCGGAAAACCGCGUCAGAGACAUUUUUCACGUUGCCACCUUGGCAUGUGUAAAUAAGACAAAUAAAAACCAACAGAGGAUUGAGCAUCA
B3: chr3:120396629:120396730:-|3pUTR|ENSG00000163430|msi1|FALSE|unique (ssRNA)
RNA: GGGAGUUCUACAGUCCGACGAUCGCCUUCAUUUCUAGGAGUGCUUUAAGAGAAACUGUAAAUGGUGCUCUGGGGCUGGAGGCUAGUAAGGAAACUGCAUCACGAUUGAAAGAGGAACAGACCCAAAUCUGAACCUCUUUUGAGCAACAGAGGAUUGAGCAUCA
B4: chr14:100883672:100883793:-|CDS|ENSG00000254656|unk|FALSE|unique (ssRNA)
RNA: GGGAGUUCUACAGUCCGACGAUCUCUAUUCCGGGUCCCUCAGCCGGAUUCCCUAGACAGUCUGAUUGUGCUCAUCCUGCAAAUAGAAGAGAAGCUGGCAGAGAGAAGAGCUAUGCUCAGGCUGCCCCCCGAGGCCCGCCCCCGCAACAGAGGAUUGAGCAUCA
B5: chr8:23842440:23842541:-|3pUTR|ENSG00000159167|msi1|FALSE|unique (ssRNA)
RNA: GGGAGUUCUACAGUCCGACGAUCCCAAUGCGACAAGUAGUUCAUGAGUAUUCCUAGCAAAUUUCUCUCUUUCUUCAGUUCAGUAGAUUUCCUUUUUUCUUUUCUUUUUUUUUUUUUUUUUUUUUGGCUGUGACCUCUUCAAACCAACAGAGGAUUGAGCAUCA
B6: ENSG00000103657:stop:overlap|stop_codon|ENSG00000103657|stop_codon|NA|stop_codon (ssRNA)
RNA: GGGAGUUCUACAGUCCGACGAUCAGUUUUCUGUUGCUUUGACCAAAGAUGGUCAUGUGUAUACCUUUGGUCAAGGUGGUGAGUAGUCACUAUGACCUCCUUUCAGUAUAGAUAAUUUUCCACUUCUCUUUCAUGUGCUUUAUUCAACAGAGGAUUGAGCAUCA
B7: chr8:23842440:23842541:-|3pUTR|ENSG00000159167|msi1|total|mutant (ssRNA)
RNA: B5 RNA with U37C, A38C, U54C, A55C, U83C, A84C
B8: chr19:582815:582998:+|CDS_3pUTR|ENSG00000172270|msi1_unk|total|mutant (ssRNA)
RNA: GGGAGUUCUACAGUCCGACGAUCUCAUACACUUCCUUCUUUUUUAAAAAAGUUGGGUUUUCUCCAUUCAGGAUUCUGUUCCUCCGGUUUUUUUCCUUCUGAAGUGUUUCACGAGAGCCCGGGAGCUGCUGCCCUGCGGCCCCGCAACAGAGGAUUGAGCAUCA
B9: ENSG00000165868:stop:overlap|stop_codon|ENSG00000165868|stop_codon|NA|stop_codon (ssRNA)
RNA: GGGAGUUCUACAGUCCGACGAUCAGCAGCCGGCCAAGCAGUUCAUGAGACAAGCUGCCUACCAGGCGGACCCUAUGGAUCUUUAGGAGUAGAUUAUGAGUUCGAAAAACUUCUGUAUAAAAUAUUUGGAGAGGAUUUUAUUGACAACAGAGGAUUGAGCAUCA
B10: ENSG00000124766:be:win_601|CDS|ENSG00000124766|bound_else_gene|NA|bound_elsewhere_windowed (ssRNA)
RNA: GGGAGUUCUACAGUCCGACGAUCUCCAAAGUGGCGGGCGGCGCGGGCGGUGGGGUUAGCAAACCGCACGCCAAGCUCAUCCUGGCAGGCGGCGGCGGCGGCGGGAAAGCAGCGGCUGCCGCCGCCGCCUCCUUCGCCGCCGAACAACAGAGGAUUGAGCAUCA
B11: chr2:48379045:48379146:+|3pUTR|ENSG00000170802|unk|FALSE|unique (ssRNA)
RNA: GGGAGUUCUACAGUCCGACGAUCCCUUAUCCUCUUUUCUGAUGUAGCAUAAAAAUUGUCCCGGUUUGAGUUAUAACUGCCAGUAGAUGACCAGUCACAAGUGAACCACUUCUCAGUUGCCAAUCUUUGCUCAUAUUAAAAACACAACAGAGGAUUGAGCAUCA
B12: chr3:160434497:160434598:+|3pUTR|ENSG00000113810|msi1|FALSE|bound_elsewhere (ssRNA)
RNA: GGGAGUUCUACAGUCCGACGAUCUUUAUGAUAGGUUUAUCCGGGUACUAAAUGCAUUUCAACUUGAUAGUUUCAACUUAUGAUAGGUUUACCAGGAUGUAGUCCCACUGUUGAGGAGCAUCUAUUUAGGGGUUAAUUACUUUACAACAGAGGAUUGAGCAUCA
B13: ENSG00000136451:be:win_2501|3pUTR|ENSG00000136451|bound_else_gene|NA|bound_elsewhere_windowed (ssRNA)
RNA: GGGAGUUCUACAGUCCGACGAUCUCCCAAUCAGAGCCUGUUGAUAUUACAACAGGGACAGAUGUGUUAGUUGCUCACUAGAGUUUAUGUCUUAUAUUAAAUUGUAUACAGUUUUUAUUCUAACCACUAACUAGGUAGUGUAUGCAACAGAGGAUUGAGCAUCA
B14: ENSG00000136451:be:win_2551|3pUTR|ENSG00000136451|bound_else_gene|NA|bound_elsewhere_windowed (ssRNA)
RNA: GGGAGUUCUACAGUCCGACGAUCUCACUAGAGUUUAUGUCUUAUAUUAAAUUGUAUACAGUUUUUAUUCUAACCACUAACUAGGUAGUGUAUGCCCCUUCAGAACAUGCAGAGUGUAUCUUUUUUUAAAUUUCUCCUUCCGUUCAACAGAGGAUUGAGCAUCA
B15: chr12:76028505:76028606:-|3pUTR|ENSG00000139289|msi1|FALSE|unique (ssRNA)
RNA: GGGAGUUCUACAGUCCGACGAUCAAGUCUUGGUCAGUAUUUUUCCAGCAUUUAAAUUGAAACGGUCAGUAUUAGACCACUGCUAGGUUAUGUAGUCAAGAAAUAAAAAUAGAAUUACAUGCUACAGAUGUCUUUAUUCUCCUUCAACAGAGGAUUGAGCAUCA
B16: chr7:6403584:6403671:+|3pUTR|ENSG00000136238|msi1_unk|FALSE|overlapping (ssRNA)
RNA: GGGAGUUCUACAGUCCGACGAUCUUUUCUAGUAACUAGGUGUAAAAAUCAUGUGUUGCAGCUUUAUAGUUUUUAAAAUAUUUUAGAUAAUUCUUAAACUAUGAACCUUCUUAACAUCACUGUCUUGCCAGAUUACCGACACUGCAACAGAGGAUUGAGCAUCA

biological target: T1, UNK ZnF1-6 (called full-length); assay: nsRBNS (natural sequence RNA bind-n-seq); RBNS binding buffer (assumed for nsRBNS): 25 mM Tris pH 7.5, 150 mM KCl, 3 mM MgCl2, 0.01% Triton X-100, 500 ug/ml BSA, 20 U/ml SUPERase-In, 4 C; UNK is unkempt and MSI1 is Musashi-1; names of the RNAs are library labels; protein concentration not given here; high values mean tight binding

Row | Binder | binding signal [enrichment R]
1 | B1 | 3.69
2 | B2 | 0.384
3 | B3 | 0.489
4 | B4 | 0.977
5 | B5 | 28.9
6 | B6 | 0.846
7 | B7 | 3.66
8 | B8 | 0.504
9 | B9 | 0.728
10 | B10 | 0.449
11 | B11 | 0.685
12 | B12 | 2.3
13 | B13 | 12.3
14 | B14 | 11.6
15 | B15 | 0.83
16 | B16 | 3.16
